# A number with no mark means an inactive call. How the calls were made is not given here.
# Tested on: Potassium Channel [KATP]
# Test: CYP450 and receptor off-target profile – biochemical, Ricerca HitProfilingScreen, selectivity assay for S1P4 agonist project, late-stage follow-up (AID 504400)
# Conditions: Ricerca radioligand binding/enzyme panel plus CYP450, at 10 µM, stronger effect = higher value
compound,measurement,value
Clc1ccc(OCCOc2ccc(Br)nc2Br)c(Cl)c1,inhibition,20%

# — PubChem BioAssay AID504400 (The Scripps Research Institute Molecular Screening Center, 2011)
